Bioassay records deposited in PubChem BioAssay by several laboratories.
Shown are actives, neighbours in structure and some others; about 1.3% of the full set was active somewhere.
GRK2 aptamer HTS: inhibitors of human GRK2 displacing RNA aptamer; bead flow cytometry, FAM-aptamer displacement from GRK2; 330,000 compounds, 0.59% hits; P25098; inhibition of aptamer binding, % at 10 µM;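 active = inhibition of aptamer binding above 40%, roughly 3 SD of noise, on plates passing a quality check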;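 note: median bead fluorescence of bound FAM aptamer so fluorescent compounds give negative values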
B2AR ag: human beta-2 adrenergic receptor agonism by FAP; P07550; Am2.2-beta2AR cells, FAP receptor internalization, flow cytometry; response, % (concentration not given with the values); 340,000 compounds, 0.43% hits; AID 504454;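 active = response above a set limit, near 3 SD of response in nonfluorescent compounds, cut at about 42% in these data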
A1 inh: inhibitors of the anti-apoptotic protein A1, read as caspase activation. MEF A1-2A-BIM cells, Caspase-Glo 3/7 luminescence, 3 h; percent of clofoctol response, vehicle zero. caspase activation, % (test concentration not listed). 330,000 compounds, 0.066% hits. AID 2462;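 active = over half of replicate activation scores above 10%, or exactly half above 10 with the replicate mean above 10; inconclusive = replicate mean below 10 yet half the replicates above 10; inactive = over half of replicates below 10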
NTR1 ag: activates human neurotensin receptor 1 | P30989 | 330,000 compounds, 0.17% hits | activation, % at 20 µM | NTR1-U2OS beta-arrestin-GFP spot imaging, agonist mode;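 active = activation at or above 40% of the spot to cytoplasm intensity ratio, with at least 20 cells analyzed; inconclusive = wells under 20 cells, flagged as cytotoxic or low count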;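 note: 0% = DMSO without peptide and 100% = 100 nM NTR1 peptide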
VLA-4 inh: inhibition in a human VLA-4 binding assay; P13612; VLA-4 expressing cells, ligand binding flow cytometry; inhibition, % (about 7 µM as worked out from the volumes in the protocol); 330,000 compounds, 0.2% hits; in the data active = inhibition above about 50%
GRK2 CP1: confirmation of human GRK2 inhibitors displacing RNA aptamer; shares compounds with GRK2 aptamer HTS; bead-bound GRK2, FAM-aptamer displacement, flow cytometry; aptamer displacement, % at 10 µM; 2,000 compounds, 4% hits; AID 504451;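 active = aptamer displacement above 40%, near three times the noise of non-fluorescent compounds, on plates passing quality checks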;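 note: negative values mostly reflect intrinsic compound fluorescence rather than true enhancement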
Aptamer quench SP: quenches fluorescent RNA aptamer, GRK2 hit artifact. shares compounds with GRK2 aptamer HTS. Carboxyfluorescein RNA aptamer on beads, flow cytometry quenching; hits give low values. fluorescence response (% of DMSO), % at 10 µM. 2,000 tested, under 10 active. AID 504580;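 active = compounds that quench the bead-bound fluorescent RNA probe, cutting fluorescence to under half of the solvent control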;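 note: counterscreen run without GRK2 so only probe quenching by compound is measured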
GRK2 CP2: human GRK2 inhibition confirmation, cherry pick 2; shares compounds with GRK2 aptamer HTS; bead-bound GRK2, FAM-aptamer displacement, flow cytometry; inhibition of aptamer binding, % at 10 µM; 360 tested, under 10 active; AID 504782;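 active = inhibition of aptamer binding above 40%, about triple the noise seen with nonglowing compounds, on plates passing quality control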;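 note: negative values mostly come from compounds that fluoresce themselves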
FAM quench CP2: quenches fluorescent RNA aptamer, GRK2 hit artifact | shares compounds with GRK2 aptamer HTS | 360 tested, under 10 active | fluorescence response vs DMSO, % at 10 µM | carboxyfluorescein RNA aptamer beads, flow cytometry quenching; hits give low values;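 active = response vs DMSO under 50%, meaning signal dropped by over half, treated as fluorescence quencher; inconclusive = no clear call, values can overlap the other calls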;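 note: labelled aptamer on streptavidin beads without GRK2 as a quench counter-screen; 100% = bead fluorescence of DMSO wells and lower means quenching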
Numbers without * were called inactive; ? = inconclusive; · = not tested or not shown.

SMILES	GRK2 aptamer HTS	B2AR ag	A1 inh	NTR1 ag	VLA-4 inh	GRK2 CP1	Aptamer quench SP	others
CCC(=O)Nc1cccc(C2=NOC3(C2)C[C@H](C(N)=O)N(C(=O)Cc2ccc([N+](=O)[O-])cc2)C3)c1 (stereo partly specified)	3	-10	-1	8	2	·	·	GRK2 CP2=6;FAM quench CP2=97
Cc1cc(N/C=C/C(=O)c2ccc(Br)cc2)no1	77*	-5	-2	-1	-2	-2	99
O=C(O)c1cccc(Nc2c3ccccc3nc3ccccc23)c1	51*	1	-1	0	-1	0	94
COc1cccc(Cn2nc3c4cc(F)ccc4n(Cc4ccc(F)cc4)cc-3c2=O)c1	0	5	1	0	-25	·	·
O=C(c1ccc(F)cc1)N1CCOCC1	50*	3	1	2	3	0	101
Cc1ccc(NC(=O)CSCC(=O)N(CCC(C)C)c2c(N)n(Cc3ccccc3)c(=O)[nH]c2=O)cc1	·	-5	·	1	·	·	·
COc1ccc(-n2c(C)nc3cc(C(=O)NCCN4CCOCC4)ccc32)cc1	2	0	0	-1	3	·	·
Cc1ccc2c(c1)-n1c(nc3cc(F)ccc3c1=O)C(Cc1ccc(O)cc1)NC2=O (stereo unspecified)	0	·	0	0	-8	·	·
O=C(C[n+]1cccc(NC(=O)c2ccccc2)c1)c1ccccc1	0	-10	1	-2	-6	·	·
CC(=O)c1cccc(NC(=O)c2cc(-c3cccs3)on2)c1	3	-9	0	0	9	-5	104
CCOC(=O)c1cnc2c(C#N)c(C)nn2c1C	47*	-6	0	1	-2	-4	100
Cc1ccc2[nH]c3c(Cl)ncnc3c2c1	0	6	-1	3	3	·	·
CCC1Sc2ccc(S(=O)(=O)CCC(=O)Nc3ccccc3Cl)cc2NC1=O (stereo unspecified)	1	2	1	0	2	·	·	GRK2 CP2=28;FAM quench CP2=98
CCn1c(CSc2nnc(-c3ccc4c(c3)OCO4)o2)nc2cc(S(=O)(=O)N(C)C)ccc21	43*	-7	-1	3	6	-2	105
CCOc1ccc(NC(=O)CC2C(=O)N(CC)C(=S)N2CCNC(C)=O)cc1 (stereo unspecified)	70*	-11	2	1	7	·	·	GRK2 CP2=11;FAM quench CP2=100
CC1CCCC(NC(=O)C2N(CCCN3CCCC3)C(=O)C3C(C(=O)Nc4cccc(Cl)c4)C4C=CC32O4)C1C (stereo unspecified)	0	12	0	1	13	·	·
Cc1ccc(NS(=O)(=O)c2ccc(OCC(=O)NCC3CCCO3)cc2)cc1 (stereo unspecified)	0	5	1	0	21	·	·
C#CCn1c(=O)cc(C)c2ccccc21	47*	-2	0	0	1	2	102
O=C1C=C(O)CC(c2ccco2)C1 (stereo unspecified)	91*	10	1	0	4	6	102
O=C(/C=C/c1ccco1)Nc1ccccc1C(=O)O	71*	2	-1	0	-6	-4	101
CCOc1ccc(CCNC(=O)Nc2cccc(OC)c2)cc1OCC	41*	4	-2	1	2	·	·	GRK2 CP2=-8;FAM quench CP2=98
Cc1cc(=O)n2nc(N3CCC(C(=O)NCc4ccc(Cl)cc4)CC3)sc2n1	3	-5	0	-1	-9	·	·
CCOc1ccc2nc(NC3=NC(c4ccc(OC)cc4)CC(=O)N3)nc(C)c2c1 (stereo unspecified)	38	-9	-1	25	-15	-25	107
COC(=O)C1CCN(C(=O)COC(=O)CSc2ccc(C(N)=O)cc2[N+](=O)[O-])CC1	0	-3	1	-1	-1	·	·
Cc1cc(N)nc(SCC(=O)N2C(C)CCCC2C)n1 (stereo unspecified)	50*	3	1	-2	3	2	99
SMILES	GRK2 aptamer HTS	B2AR ag	A1 inh	NTR1 ag	VLA-4 inh	GRK2 CP1	Aptamer quench SP	others
O=C(CSc1cnc2ccccc2n1)NC1CCCC1	81*	0	0	-1	-2	-3	98
CC(=O)c1cn(CC(=O)Nc2ccccc2F)c2ccccc12	72*	-4	0	0	24	-6	103
O=c1[nH]cnc2onc(-c3ccc(F)cc3)c12	12	1	?	-1	2	1	95
CCN1CCN(CC(O)COC(c2ccccc2)c2ccccc2C)CC1 (stereo unspecified)	2	-2	1	0	3	·	·
O=C(CNC(=O)c1ccco1)NNC(=O)c1n[nH]c(=O)c2ccccc12	0	-3	0	2	0	·	·
COc1ccc(CN([C@H](C)CO)S(=O)(=O)N(Cc2ccccc2)[C@H](CO)C(C)C)cc1	46*	-4	1	1	-2	-3	96
O=C(O)CC1Cc2ccccc2C1C(=O)O (stereo unspecified)	·	-13	·	·	·	·	·
COc1ccc(CCNCC(C)c2ccccc2)cc1 (stereo unspecified)	4	-5	3	0	10	0	106
Cc1nnc(SCC(=O)NC2CCCCCC2)n1N	0	-2	0	-2	1	·	·
CCN1CCCC1Cn1cnc2c([nH]c3ccc(Cl)cc32)c1=O (stereo unspecified)	92*	5	2	0	6	-1	102
O=Cc1c(NCc2ccc(Cl)cc2)c2ccccc2[nH]c1=O	100*	-7	-1	-1	5	4	94
CC(=O)/C=C(/C)NC(Cc1c[nH]c2ccccc12)C(=O)O (stereo unspecified)	1	-1	0	-1	-8	·	·
Cc1cc(C)c2c(c1)NC(C(=O)O)C1CC=CC21 (stereo unspecified)	93*	-6	-2	-1	-85	14	101
O=C(O)c1cc(O)c2c(c1)[C@H]([C@H]1c3cc(C(=O)O)cc(O)c3C(=O)c3c(O[C@@H]4O[C@H](CO)[C@@H](O)[C@H](O)[C@H]4O)cccc31)c1cccc(OC3O[C@H](CO)[C@@H](O)[C@H](O)[C@H]3O)c1C2=O (stereo partly specified)	99*	11	0	-2	2	30	95
CC1CCCCC1NC(=O)Cn1cnc2sccc2c1=O (stereo unspecified)	·	-1	·	1	·	·	·
COc1ccc(NC(=O)CSc2nc3ccccc3c3nc4ccccc4n23)cc1	0	-4	0	·	0	-3	105
Cc1ccc2c(c1)N(CC(=O)NC1CCCC1)C(=O)c1cccnc1O2	5	-9	1	-1	42	·	·
COc1ccc(Sc2nnc(-c3ccccc3)cc2C#N)cc1	0	-2	-1	3	32	·	·
Cc1cccc(Oc2ncccc2[N+](=O)[O-])c1C	·	-2	·	·	·	·	·
